3 molecules from PubChem BioAssay (EPA / NIEHS) can be followed below.

Inconclusive results are not listed. The source made the active and inactive calls. How the source made its calls, unless noted: active means hit-call score of the fitted dose curve at least 0.9, where 1 is the maximum; inconclusive means response in the unintended direction; inactive means score below 0.9.

Assay [1] is described as follows: TOX21_p53_BLA_p2_viability: Viability Assessment in the Tox21 HCT-116 p53 Agonism Beta-lactamase Assay, Phase 2 (AID 2283591).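 Further: compound exposure lasted 16 h at 37 °C; actives lower the ATP signal meaning cytotoxicity.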 In a few lines: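 HCT-116 p53-bla cells (4000/well) rested 5 h at 37C, then received compounds in DMSO (217-fold dilution) for 16 h at 37C, 5% CO2. After the CCF4 read, CellTiter-Glo was added; ATP luminescence was read after 30 min at room temperature.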

The target in assay [2] is Cellular tumor antigen p53 (Homo sapiens) (UniProt P04637). Nature of the assay: TOX21_p53_BLA_p2_ratio: Tox21 HCT-116 p53 Agonism Beta-lactamase Assay, Ratio, Phase 2 (AID 2283592). In short, it runs like this: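 HCT116 p53-bla; 4000 cells/well; 5 h pre-incubation; cpd in DMSO, 217-fold dilution; 16 h 37C/5% CO2; CCF4-AM 2 h RT; Ex 405, Em 460/530 ratio; DMSO = baseline; positive fitting direction.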
Cellular tumor antigen p53 (Homo sapiens), sequence (P04637 whole entry, looked up): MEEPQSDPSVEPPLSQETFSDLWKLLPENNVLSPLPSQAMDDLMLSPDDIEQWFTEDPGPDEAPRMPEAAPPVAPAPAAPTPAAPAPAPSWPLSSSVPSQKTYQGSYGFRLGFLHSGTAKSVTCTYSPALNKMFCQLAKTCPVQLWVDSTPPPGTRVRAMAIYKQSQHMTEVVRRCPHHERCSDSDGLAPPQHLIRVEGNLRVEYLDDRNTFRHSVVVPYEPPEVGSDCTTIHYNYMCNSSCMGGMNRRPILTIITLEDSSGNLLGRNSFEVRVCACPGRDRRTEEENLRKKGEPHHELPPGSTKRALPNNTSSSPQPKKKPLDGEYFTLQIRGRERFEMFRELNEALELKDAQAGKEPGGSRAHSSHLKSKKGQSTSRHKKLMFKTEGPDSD

Assay [3] is described as follows: TOX21_p53_BLA_p3_viability: Viability Assessment in the Tox21 HCT-116 p53 Agonism Beta-lactamase Assay, Phase 3 (AID 2283593).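 Further: cells exposed to compound for 16 h before reading.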 In short, it runs like this: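 HCT-116 cells (4000/well) rested 5 h at 37C, then got DMSO compounds by pin tool (217-fold dilution) for 16 h at 37C, 5% CO2. After the bla read, CellTiter-Glo was added and luminescence read at 30 min, room temperature.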

The target of assay [4] is Cellular tumor antigen p53 (Homo sapiens) (UniProt P04637). Nature of the assay: TOX21_p53_BLA_p3_ratio: Tox21 HCT-116 p53 Agonism Beta-lactamase Assay, Ratio, Phase 3 (AID 2283596). In short, it runs like this: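 HCT116 p53-bla cells (4000/well) given compound in DMSO (217-fold dilution) after 5 h, incubated 16 h at 37C. CCF4-AM substrate 2 h at room temperature; 460/530 nm emission ratio, gain fitted against DMSO.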

The nature of assay [5]: TOX21_p53_BLA_p4_viability: Viability Assessment in the Tox21 HCT-116 p53 Agonism Beta-lactamase Assay, Phase 4 (AID 2283597).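 Further: hits lower the luminescence signal meaning cytotoxicity.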 In a few lines:
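Cells plated, 5 h pre-incubation; DMSO compounds pinned (217-fold dilution); 16 h, 37C/5% CO2; CCF4-AM 2 h RT; CellTiter-Glo 30 min RT; luminescence read.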

Assay [6] can be described thus: TOX21_p53_BLA_p5_viability: Viability Assessment in the Tox21 HCT-116 p53 Agonism Beta-lactamase Assay, Phase 5 (AID 2283600). In short, it runs like this:
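4000 cells/well; 5 h pre-incubation; DMSO compounds pin-transferred, 217-fold dilution; 16 h, 37C/5% CO2; CCF4-AM 2 h RT; CellTiter-Glo 30 min RT; luminescence.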

In assay [7] the target is Cellular tumor antigen p53 (Homo sapiens) (UniProt P04637). Nature of the assay: TOX21_p53_BLA_p4_ratio: Tox21 HCT-116 p53 Agonism Beta-lactamase Assay, Ratio, Phase 4 (AID 2283601). In short, it runs like this:
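HCT116 cells carrying an inducible beta-lactamase reporter were plated at 4000 cells/well, rested 5 h, then exposed to compounds in DMSO (217-fold dilution) for 16 h at 37C. CCF4-AM substrate was loaded 2 h at room temperature; 460/530 nm emission ratio scored gain-of-signal versus DMSO.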

Assay [8] concerns the target PGR (gene 5241) (UniProt P06401). The assay can be described thus: TOX21_PR_BLA_Followup_Agonist_ratio: Tox21 HEK293 Progesterone Receptor (PR) Agonism Beta-lactamase Follow-Up Assay, Ratio (AID 2283933). In a few lines: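 HEK293T PR-UAS-bla, 2% CS-FBS; 6 hr preincubation, cpd/DMSO pinned, 16 hr 37C/5% CO2; LiveBLAzer B/G 2 hr RT; FRET ch2/ch1 ratio, agonist direction vs DMSO. Viability by CellTiter-Glo in same wells.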

Assay [9] has the same target. The assay can be described thus: TOX21_PR_BLA_Followup_Antagonist_ratio: Tox21 HEK293 Progesterone Receptor (PR) Antagonism Beta-lactamase Follow-Up Assay, Ratio (AID 2283934). In short, it runs like this:
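HEK293T PR-UAS-bla, 2% CS-FBS; 6 hr plating, then cpd + R5020 (1 nM final), 16 hr 37C/5% CO2. B/G FRET substrate 2 h RT. Ratio ch2/ch1 vs DMSO; CellTiter-Glo viability multiplexed, autofluorescence checked.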

The nature of assay [10]: TOX21_PR_BLA_Followup_Agonist_viability: Viability Assessment in the Tox21 HEK293 Progesterone Receptor (PR) Agonism Beta-lactamase Follow-Up Assay (AID 2283935).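 Further: signal loss means lower viability so actives are cytotoxic.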 In a few lines: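 HEK293T PR-UAS-bla, 3,000 cells/well, 2% CS-FBS; 6 hr pre-incubation; cpd in DMSO, 16 hr 37C; LiveBLAzer 2 hr RT, then CellTiter-Glo 30 min RT, luminescence. Decrease = lost viability.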
Assay [11] can be described thus: TOX21_PR_BLA_Followup_Antagonist_viability: Viability Assessment in the Tox21 HEK293 Progesterone Receptor (PR) Antagonism Beta-lactamase Follow-Up Assay (AID 2283936).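 Further: hits lower the luminescence signal meaning cytotoxicity.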 In short, it runs like this:
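PR-UAS-bla HEK293T cells (3,000/well, 2% charcoal-stripped FBS) given compound plus R5020 agonist, 16 h at 37C. CellTiter-Glo added after bla read, 30 min at room temperature; luminescence loss indicates cytotoxicity.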

For assay [12], the target named is PGR (gene 5241) (UniProt P06401). Nature of the assay: TOX21_PR_LUC_Followup_Agonist: Tox21 HEK293 Progesterone Receptor (PR) Agonism Luciferase Follow-Up Assay (AID 2283937; active means hit-call score of the fitted dose curve at least 0.9, where 1 is the maximum; inactive means score below 0.9). In a few lines:
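Cells: HEK293-PR-A-luc, 3,000/well, 10% charcoal-stripped FBS assay medium. Compound added after 5 h; 16 h, 37C, 0% CO2. ONE-Glo luciferase, luminescence. Positive fit vs DMSO.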

A short description of assay [13]: TOX21_PR_LUC_Followup_Antagonist_viability: Viability Assessment in the Tox21 HEK293 Progesterone Receptor (PR) Antagonism Luciferase Follow-Up Assay (AID 2283940). In short, it runs like this:
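Multiplexed viability counter-screen: after 5 days in charcoal-stripped-FBS medium, HEK293-PR-A-luc cells are plated, pinned with DMSO-dissolved compounds for 16 h at 37C, and ATP content is quantified luminescently via CellTiter-Glo.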

Assay [14] in a line: TOX21_PR_LUC_Followup_Agonist_viability: Viability Assessment in the Tox21 HEK293 Progesterone Receptor (PR) Agonism Luciferase Follow-Up Assay (AID 2283941).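 Further: loss of signal means cytotoxicity so actives lower viability.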 In a few lines:
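Cells were kept 5 days in charcoal-stripped serum medium before plating HEK293-PR-A-luc at 3,000 cells/well. After 5 h they received DMSO-dissolved compound and incubated 16 h at 37C. Viability was taken from CellTiter-Glo ATP luminescence.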

Assay [15] addresses Cellular tumor antigen p53 (Homo sapiens) (UniProt P04637). Nature of the assay: TOX21_p53_BLA_p5_ratio: Tox21 HCT-116 p53 Agonism Beta-lactamase Assay, Ratio, Phase 5 (AID 2283599). In short, it runs like this:
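HCT-116 cells carrying a p53-inducible beta-lactamase reporter were seeded at 4000 cells/well and dosed after 5 h with compound in DMSO (217-fold dilution). After 16 h at 37C, CCF4-AM substrate was added for 2 h, and the 460/530 nm emission ratio was scored as gain-of-signal versus DMSO.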

A short description of assay [16]: CCTE_Deisenroth_H295R-HTRF_384WELL_ESTRADIOL: CCTE's H295R-HTRF Assay Evaluation of Estradiol Concentration, Deisenroth Lab (AID 2284361; active means hit-call score of the fitted dose curve at least 0.9, where 1 is the maximum; inactive means score below 0.9). The settings on record: actives raise or lower the signal. In a few lines: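 H295R cells exposed 48 h to chemicals at 0.001 - 100 uM final (nine points, triplicate); estradiol in conditioned medium measured by HTRF immunoassay, fitted bidirectionally versus DMSO. Viability by CellTiter-Glo on same plates.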

The nature of assay [17]: CCTE_Deisenroth_H295R-HTRF_384WELL_TESTOSTERONE: CCTE's H295R-HTRF Assay Evaluation of Testosterone Concentration, Deisenroth Lab (AID 2284373; active means hit-call score of the fitted dose curve at least 0.9, where 1 is the maximum; inactive means score below 0.9). The settings on record: actives raise or lower the signal. In short, it runs like this: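 Secreted testosterone was quantified by HTRF immunoassay of medium from human adrenocortical H295R cells after 48 h chemical exposure at 0.001–100 uM final. Gain or loss was fitted against DMSO. ATP-based viability was read on matched wells, five experimental replicates.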

Assay [18] can be described thus: CCTE_Deisenroth_H295R-HTRF_384WELL_CTOX: Cytotoxicity Assessment in CCTE's H295R-HTRF Assay, Deisenroth Lab (AID 2284380). In a few lines:
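H295R adrenocortical carcinoma cells plated 24 h, then exposed 48 h to nine-point series 0.001–100 uM final, triplicate, n=5. ATP measured by CellTiter-Glo 2.0 luminescence on same plates after medium collection; loss versus DMSO.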

PGR (gene 5241), sequence (P06401 whole entry, looked up): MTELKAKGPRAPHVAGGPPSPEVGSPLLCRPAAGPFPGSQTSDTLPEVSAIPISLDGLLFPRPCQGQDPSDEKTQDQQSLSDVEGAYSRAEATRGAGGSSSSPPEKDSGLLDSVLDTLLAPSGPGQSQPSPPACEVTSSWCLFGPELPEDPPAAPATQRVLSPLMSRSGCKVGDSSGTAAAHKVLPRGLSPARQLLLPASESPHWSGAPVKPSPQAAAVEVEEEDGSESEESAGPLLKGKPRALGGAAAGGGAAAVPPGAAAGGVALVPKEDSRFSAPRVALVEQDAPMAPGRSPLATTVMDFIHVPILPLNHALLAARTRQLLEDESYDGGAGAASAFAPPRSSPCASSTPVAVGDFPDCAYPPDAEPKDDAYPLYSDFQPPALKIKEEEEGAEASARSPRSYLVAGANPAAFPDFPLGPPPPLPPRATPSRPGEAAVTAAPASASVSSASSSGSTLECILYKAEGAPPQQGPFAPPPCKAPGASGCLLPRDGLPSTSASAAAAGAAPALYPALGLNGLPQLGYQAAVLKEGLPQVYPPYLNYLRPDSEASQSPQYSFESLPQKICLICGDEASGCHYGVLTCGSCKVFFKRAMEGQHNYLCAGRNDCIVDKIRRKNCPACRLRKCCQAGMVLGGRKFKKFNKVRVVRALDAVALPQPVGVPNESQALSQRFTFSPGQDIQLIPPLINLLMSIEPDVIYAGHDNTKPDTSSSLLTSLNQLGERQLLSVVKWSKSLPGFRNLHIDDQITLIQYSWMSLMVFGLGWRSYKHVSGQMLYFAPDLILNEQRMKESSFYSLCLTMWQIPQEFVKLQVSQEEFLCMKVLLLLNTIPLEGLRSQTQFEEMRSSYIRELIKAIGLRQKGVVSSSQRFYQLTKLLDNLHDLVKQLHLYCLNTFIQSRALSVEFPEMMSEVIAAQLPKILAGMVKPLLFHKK

Regarding `CC(=O)O[C@H]1CC[C@@]2(C)C(=CC[C@@H]3[C@@H]2CC[C@]2(C)C(=O)CC[C@@H]32)C1`, the molecule was classed as inactive in assay [1], in assay [2], in [3], in assay [4], in [5] and in assay [6]. Also, the outcome (in [7]; in the assay with PGR (gene 5241) [8]; with PGR (gene 5241) [9]; in assay [10]; in assay [11]; in the assay with PGR (gene 5241) [12]) was inactive. Further, the call in [13] and in [14] was inactive.
For the molecule `CN[C@H]1C[C@@H](N)[C@H](O)[C@@H](O[C@@H]2O[C@H](CO)[C@H](O)[C@@H]3OC4(O[C@H]23)O[C@H](C(N)CO)[C@H](O)[C@H](O)C4O)[C@@H]1O` (some centres not stated), the molecule was classed as inactive in [1], in assay [2], in assay [3], in [4], in assay [5] and in assay [15]. In addition, in assay [7], the result was inactive.
A word on the AC50: it is the concentration at which the activity in the assay is half-maximal. On to `C[C@@H]1CC[C@@]2(OC1)O[C@H]1[C@@H](O)[C@H]3[C@@H]4CC[C@H]5C[C@@H](O[C@@H]6O[C@H](CO)[C@H](O[C@@H]7O[C@H](CO)[C@@H](O)[C@H](O[C@@H]8OC[C@@H](O)[C@H](O)[C@H]8O)[C@H]7O[C@@H]7O[C@H](CO)[C@@H](O)[C@H](O[C@@H]8O[C@H](CO)[C@@H](O)[C@H](O)[C@H]8O)[C@H]7O)[C@H](O)[C@H]6O)[C@H](O)C[C@]5(C)[C@H]4CC[C@]3(C)[C@H]1[C@@H]2C`, for which the AC50 in assay [1] was 19 µM (active); in assay [2], 39.1 µM (active); in assay [3] it was 48.5 µM (active); in assay [4], 81.5 µM (active); in assay [5] it was 18.7 µM (active); in assay [15], 69.7 µM (active). Further, the AC50 in assay [6] was 33.3 µM (active); in assay [7] it was 76.9 µM (active); in assay [16] it was 88.2 µM (active); in [17], 2.93 µM (active); in assay [18] it was 6.26 µM (active).
